Results published in paper PMC4336329 (PLoS ONE, 2015).
Screen size: about 310,000 compounds; about 14,000 (4.5%) showed an effect of 50% or more. Effects have a minus sign here. Only a selection was taken, and strong results are over-represented in it overall.

target: human ether-à-go-go-related gene (hERG) potassium channel (human, UniProt Q12809); test: primary screen, population patch clamp on CHO cells stably expressing hERG; higher = less effect of the substance
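Further: peak tail current of the secondary pulse compared with the same well before compound.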

Chain of human ether-à-go-go-related gene (hERG) potassium channel (Q12809 whole entry, looked up): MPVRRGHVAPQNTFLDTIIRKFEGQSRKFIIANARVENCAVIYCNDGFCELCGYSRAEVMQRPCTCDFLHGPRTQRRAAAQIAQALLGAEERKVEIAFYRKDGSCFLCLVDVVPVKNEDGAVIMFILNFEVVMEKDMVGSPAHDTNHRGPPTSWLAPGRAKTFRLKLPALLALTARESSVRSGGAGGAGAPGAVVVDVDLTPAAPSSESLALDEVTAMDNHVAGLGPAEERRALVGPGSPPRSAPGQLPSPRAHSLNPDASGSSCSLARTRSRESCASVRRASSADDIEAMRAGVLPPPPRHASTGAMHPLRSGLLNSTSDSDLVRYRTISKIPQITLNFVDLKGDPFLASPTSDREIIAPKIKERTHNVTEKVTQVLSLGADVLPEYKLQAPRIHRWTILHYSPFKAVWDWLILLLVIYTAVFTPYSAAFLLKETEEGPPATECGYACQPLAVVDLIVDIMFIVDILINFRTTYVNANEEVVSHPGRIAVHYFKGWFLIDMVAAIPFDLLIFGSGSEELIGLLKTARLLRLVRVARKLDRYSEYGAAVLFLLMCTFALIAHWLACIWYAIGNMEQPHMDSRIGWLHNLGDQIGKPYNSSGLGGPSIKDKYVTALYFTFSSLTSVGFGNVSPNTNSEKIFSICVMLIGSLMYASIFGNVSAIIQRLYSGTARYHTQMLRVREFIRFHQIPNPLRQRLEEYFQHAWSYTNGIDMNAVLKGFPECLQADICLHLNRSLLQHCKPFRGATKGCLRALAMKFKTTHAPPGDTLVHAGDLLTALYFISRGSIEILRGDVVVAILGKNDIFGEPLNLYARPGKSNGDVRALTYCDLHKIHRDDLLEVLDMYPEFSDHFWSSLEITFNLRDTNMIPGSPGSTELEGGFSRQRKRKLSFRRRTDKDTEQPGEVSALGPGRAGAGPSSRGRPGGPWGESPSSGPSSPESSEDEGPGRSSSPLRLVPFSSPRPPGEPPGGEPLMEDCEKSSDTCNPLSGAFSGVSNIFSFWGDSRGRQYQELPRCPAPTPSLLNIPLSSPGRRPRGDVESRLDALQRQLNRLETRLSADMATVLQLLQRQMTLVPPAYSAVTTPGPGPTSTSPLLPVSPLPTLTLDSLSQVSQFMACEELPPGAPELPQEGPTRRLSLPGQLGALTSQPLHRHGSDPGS

Compound	hERG current change (%, negative = inhibition) at 10uM [%]
CN(C)S(=O)(=O)c1cccc(NC(=O)c2cc([N+](=O)[O-])ccc2N2CCCCC2)c1	-53
CCOC(=O)N1CCN(C(=O)c2ccc3c(c2)NC(=O)C(N2CCOCC2)S3)CC1 (stereo not drawn)	-4.6
COc1ccc(-c2csc(N(CCCN(C)C)C(=O)c3ccc(C(C)(C)C)cc3)n2)cc1.Cl	18
CS(=O)(=O)N1CCN(CCN2C(=O)c3cccc4cccc(c34)C2=O)CC1	7.17
OC1(c2ccccc2F)CCN(Cc2nnnn2CCc2ccccc2)CC1	30.9
CCC(C(=O)NC1CCCCC1)n1c2ccccc2c2nc(=O)cc(C)n21 (stereo not drawn)	10.4
COC(=O)c1ccccc1NC(=O)c1ccc(NS(C)(=O)=O)cc1	-36.1
Cc1c(O)c(S(=O)(=O)c2ccccc2)c(=O)n(-c2ccccc2)c1-c1ccccc1	3.84
CCN(CC)S(=O)(=O)c1ccc(NC(=O)CO/N=C(\N)c2ccccc2)cc1	-16.6
CCCCCn1c(CN2CCN(CCO)CC2)nc2c1c(=O)n(C)c(=O)n2C	-17.9
CN(C)S(=O)(=O)N1CCN(C(=O)c2ccc3c(c2)OCO3)CC1	10
c1ccc(CN2CCN(c3ncccn3)CC2)cc1	11.6
O=C(C#Cc1ccccc1)c1ccco1	5.83
O=C(c1ccc(F)cc1)C1CCN(C(=O)c2ccc(F)cc2)CC1	-22.7
Cc1cc(C)c(Nc2cc(S(=O)(=O)[O-])c(N)c3c2C(=O)c2ccccc2C3=O)c(C)c1.[Na+]	12
COc1cccc(O)c1CN1CCC(C(=O)Nc2ccc(-c3cccc(C)c3)cc2)CC1	-11.2
C[C@]12CCC3C(CC[C@H]4CCCC[C@]34C)C1CC[C@@]2(O)CNCCO (stereo partly drawn)	15.6
COc1cc(NC(=O)Cc2ccc(F)cc2)cc(OC)c1OC	16.2
Cc1ccc(C)c(NNC(N)=S)c1	14
CCN(CC)CCCNC(=O)C1c2ccccc2C(=O)N(C)C1c1ccc(OC)cc1 (stereo not drawn)	6.8
O=C(c1cccs1)N1CCN(C2CCN(Cc3ccccc3)CC2)CC1	-64.3
Cc1ccc(S(=O)(=O)N(Cc2cc3ccccc3[nH]c2=O)CC2CCCO2)cc1 (stereo not drawn)	10.5
CCCCOc1ccccc1C1NC(=O)NC(C)=C1C(=O)OCCOCC (stereo not drawn)	-8.27

Compound	hERG current change (%, negative = inhibition) at 10uM [%]
CC(C)CN1CCN(Cc2ccc(F)cc2Cl)CC1CCO (stereo not drawn)	-34.4
O=C(NN=C1CCCC1)c1[nH]c2ccc(Cl)cc2c1-c1ccccc1	7.13
COc1ccc(-c2noc(N3CCCC(C(=O)Nc4ccccc4F)C3)n2)cc1 (stereo not drawn)	15.5
CCN(CC#CCC(O)(c1ccccc1)C1CCCC1)C(C)C.Cl (stereo not drawn)	-18.9
Cc1ccc(S(=O)(=O)Nc2ccc(-c3ccc4nncn4n3)cc2)cc1	-9.23
CC(=O)Nc1ccc(/C=N/N2CCCCC2)cc1	16.5
CCn1c(=S)sc2c(=O)n(-c3ccccc3)c(SC)nc21	-11.2
CCN1CCc2c(sc(NC(=O)COc3ccccc3)c2C(=O)OC)C1.Cl	-62.6
Nc1nc(N2CCCCC2)nc(N2CCCCC2)n1	-78.2
CCc1ccc(NC(=O)[C@H](NC(=O)[C@@H]2Cc3ccccc3CN2)c2ccccc2)cc1	-55
O=C(CSc1nncs1)Nc1cc(-c2ccccc2)nn1-c1ccccc1	-39.1
CO/N=C/c1ccc(N2CCN(C(=O)c3ccc(F)cc3)CC2)c([N+](=O)[O-])c1	-78.3
COc1cc(OC)c(OC)cc1CNCCNC(=O)c1nonc1N.Cl	-0.502
CCCc1nc(N)c(C#N)c(-c2ccco2)c1CC	14.3
CCCc1c(C(=O)N/N=C/c2ccccc2OCc2ccc(F)cc2)nnn1-c1nonc1N	18.6
O=C(CC(c1ccccc1)c1cc(Br)ccc1O)NCCCN1CCOCC1 (stereo not drawn)	-31.3
COC(=O)/C(C#N)=C\c1c(OC)[nH]c2ccccc12	14
Cn1c(=O)c2c(nc(N3CCc4ccccc4C3)n2C)n(C)c1=O	7.62
C[C@H](NC(=O)[C@@H]1CSC2c3ccccc3C(=O)N21)C(=O)NC1CCCC1 (stereo partly drawn)	10.5
CCNc1nc(NCC)nc(NS(=O)(=O)c2ccc(N)cc2)n1	22.7
CCOCCCNC(=O)C(c1ccc(OC)cc1)N(Cc1ccc2c(c1)OCO2)C(=O)CNC(C)=O (stereo not drawn)	15.3
O=S(=O)(O)c1cccc(N=Nc2c(O)ccc3ccccc23)c1	16.4
CCN(CC)C(=O)C1CCCN(Cc2ccccc2)C1 (stereo not drawn)	9.57

Compound	hERG current change (%, negative = inhibition) at 10uM [%]
CNc1c([N+](=O)[O-])cnn1-c1ccc(C)cc1	-2.24
COc1ccccc1CNS(=O)(=O)c1cc(-c2cc(C)no2)ccc1C(C)C	5.07
Cc1c(NC(=O)CSc2n[nH]c(=O)n2-c2ccccc2)c(=O)n(-c2ccccc2)n1C	16.9
Cc1ccc(-n2c(SCC(=O)Nc3ccc4c(c3)OCO4)nnc2-c2ccccn2)cc1	4.28
O=C(NCC1CCCO1)C1CCN(C2CCN(Cc3cccs3)CC2)CC1 (stereo not drawn)	-64.2
CCOC(=O)CNC(=O)c1ccc(C)cc1	4.88
COc1ccc(CN2CCN(Cc3csc(C(C)=O)c3)CC2CCO)c(C)c1C (stereo not drawn)	-58.1
COc1ccc(-c2oc(NC(=O)c3ccc(C)cc3)c(C#N)c2-c2ccc(OC)cc2)cc1	-11.6
CN(C)CC/C=C1/c2ccccc2Sc2c(O)cc(Cl)cc21	-47.5
CN(C)S(=O)(=O)c1ccc(N2CCCC2)c(C(=O)Nc2ccc(F)cc2F)c1	-33.2
Cc1nn(-c2ccccc2)c2nc(-c3ccncc3)cc(C(=O)NCc3ccco3)c12	-66.6
CC(=O)NCC(=O)N1CCCC(C(=O)c2ccc(Oc3ccccc3)cc2)C1 (stereo not drawn)	-23.2
CCN(CC)S(=O)(=O)c1ccc(S(=O)(=O)N(CC(=O)Nc2ccccc2)CC2CCCO2)cc1 (stereo not drawn)	-18.6
CCOc1ccc(N2C(=O)CC(N(CCc3ccc(OC)cc3)C(=O)c3cccc(F)c3)C2=O)cc1 (stereo not drawn)	-63
Cc1cccc(-n2ncc3c2CCCC3NC(=O)C2CCOCC2)c1C (stereo not drawn)	6.59
CC(C)N1CCc2c(sc(NC(=O)Cc3ccccc3)c2C(N)=O)C1.Cl	-11.5
COc1ccc(NC(=O)c2nc[nH]c2C(=O)N2CCN(c3ccccc3)CC2)cc1	3.64
Nc1cc(=O)[nH]c(SCC(=O)Nc2ccccc2Sc2ccccc2)n1	6.15
COC(C(=O)Nc1ccnn1C1CCN(Cc2ccc(C)s2)CC1)c1ccccc1 (stereo not drawn)	-50.8
Cc1n[nH]c(=O)c2c(NC(=O)CSc3nc4ccccc4c(=O)n3CCCO)oc(C)c12	-21.2
Cc1cc(F)ccc1S(=O)(=O)N1CCCOC1CNC(=O)C(=O)NCc1cccnc1 (stereo not drawn)	7.92
CNC(=O)c1ccsc1NC(=O)C1CCN(S(=O)(=O)c2ccc(Cl)s2)CC1	-54.9
Cc1cccn2c(=O)c(C=O)c(N3CCN(c4ccccc4)CC3)nc12	-55.4

Compound	hERG current change (%, negative = inhibition) at 10uM [%]
COc1ccc(S(=O)(=O)N2CCCCC2)cc1NC(=O)CCc1nc2ccccc2c(=O)[nH]1	0.795
Cc1cc(C)n2cc(CSc3nnnn3C)nc2n1	2.06
O=C(Cc1cccs1)N/N=C/C=C\c1ccccc1[N+](=O)[O-]	13.3
CCN(Cc1ccc(O)cc1)CC1CCCN(CCc2cccc(F)c2)C1 (stereo not drawn)	-71.1
Cc1nn(-c2ccccc2)c(C)c1C(=O)NCc1ccccc1F	3.78
CCN(c1ccccc1)S(=O)(=O)c1cccc(C(=O)N(C)CCOc2ccccc2)c1	-3.95
Fc1ccc2c(c1)nnn2C1CCN(Cc2c(Cl)cccc2Cl)CC1	7.11
Cc1nc(-c2cccc(S(=O)(=O)N3CCCC(C)C3)c2)cs1 (stereo not drawn)	-9.76
Cc1cc(=O)oc2cc(OCC(O)CN3CCc4ccccc4C3)ccc12 (stereo not drawn)	-31.7
CC(=O)N1CCN(S(=O)(=O)c2cccc(C(=O)N(Cc3ccccc3)c3ccc(C)cc3)c2)CC1	-61.2
CCOc1ccccc1CN1CCN(CC2=Cc3cc(OC)ccc3OC2)CC1CCO (stereo not drawn)	-83.3
O=c1cc(CN2CCN(Cc3ccccc3)CC2)c2ccc(O)cc2o1	-76.8
Cc1cc(C)cc(NC(=O)CCCSc2nc3ccccc3[nH]2)c1	-2.7
COCCn1c(SC(C)C(=O)NCC2CCCO2)nc2sc3c(c2c1=O)CCC3 (stereo not drawn)	-8.18
CCCCCC1CC(CC(=O)Nc2ccc([N+](=O)[O-])cc2)OC1=O (stereo not drawn)	-53.1
COc1cc(C(C)=O)ccc1OCC(O)Cn1nc(C)c(Br)c1C (stereo not drawn)	-7
O=c1cc(-c2ccccc2)[nH]n2cnnc12	12.6
COC(=O)c1c(NC(=O)c2ccc([N+](=O)[O-])o2)sc2c1CCN(C(C)C)C2.Cl	-25.1
CC1CCC(C(C)C)C(OCC(O)CN2CCCC(C)C2)C1.Cl (stereo not drawn)	-31.6
COc1ccc(N2CCN(C(=O)c3ccc(CS(=O)(=O)c4ccc(OC)cc4)o3)CC2)cc1	-64.7
COc1cc(C(CC(=O)Nc2ccccn2)N2Cc3ccccc3C2=O)cc(OC)c1OC (stereo not drawn)	-11.5
